According to PubChem BioAssay AID651815 (National Center for Advancing Translational Sciences (NCATS), 2012):
Several values for one entry are separate records, joined by “and”; a condition that tells them apart may be missing. Identical values can stand only once. The whole screen tested about 2,100 compounds, of which about 1,100 (52%) were called active. Roughly 29% stayed inconclusive and do not appear here. So high a share suggests a set chosen from earlier hits. Some of the results follow. Values without a mark were called inactive. The call rests on the fitted dose curve; in most records, active means well fitted inhibition curve with a large enough effect; inconclusive means small, poorly fitted or top-dose-only effect; inactive means no such curve, though single readings can be large or run the other way.

molecular target: DNA dC->dU-editing enzyme APOBEC-3F (Homo sapiens) (UniProt Q8IUX4); assay: qHTS for inhibitors of Vif-A3F interactions: Cherry picks counterscreen; details: HeLa A3F-eYFP/Vif cells, eYFP fluorescence, 24 h; series mostly up to 46.1 µM; activity, negative = inhibitor: at the top concentration; further: nearly all actives have a fitted effect of over 65% in size
Outline: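 HeLa cells stably expressing A3F-eYFP and Vif, cultured overnight, then treated 24 h at 37 degrees C with compounds at several concentrations; yellow fluorescence (488 nm Ex/500-530 nm Em) imaged on Acumen; MG132 positive control.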
On the % scale 0 is the no-effect control and ±100 the full control effect; potency means the concentration at half of the fitted maximal effect.

DNA dC->dU-editing enzyme APOBEC-3F (Homo sapiens), sequence (Q8IUX4 whole entry, looked up): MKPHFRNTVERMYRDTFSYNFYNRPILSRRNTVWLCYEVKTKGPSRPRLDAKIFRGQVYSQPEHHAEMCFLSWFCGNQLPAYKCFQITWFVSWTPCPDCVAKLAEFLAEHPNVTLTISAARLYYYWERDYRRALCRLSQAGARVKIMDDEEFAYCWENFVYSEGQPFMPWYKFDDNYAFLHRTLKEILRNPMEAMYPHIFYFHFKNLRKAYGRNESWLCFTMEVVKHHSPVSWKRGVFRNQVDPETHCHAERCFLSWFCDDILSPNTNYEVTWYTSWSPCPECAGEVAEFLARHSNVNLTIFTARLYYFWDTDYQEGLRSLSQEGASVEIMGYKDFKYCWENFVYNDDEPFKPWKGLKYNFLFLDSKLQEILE

Structure (SMILES) | Potency | activity, negative = inhibitor
COc1ccc(OC)c(C2C=C(c3ccc(C)c(C)c3)Nc3nnnn32)c1 (configuration not stated) | 4.98 µM (active) | 
O=c1c2ccccc2nc(/C=C/c2ccc([N+](=O)[O-])o2)n1CCCO | 23.1 µM (active) | 
Oc1ccc(/C=N\Nc2nncc(-c3ccccc3)n2)cc1 | 19.8 µM (active) | 
COC(=O)Cn1c(C)c(/C=C/c2cc[n+](C)cc2)c2ccccc21 | 9.2 µM (active) | 
Cc1cc(C)c2nc(SCC(=O)N3CC(=O)Nc4ccccc43)c(C#N)cc2c1 | 3.14 µM (active) | 
CN(C)c1ccc(/C=C/c2ccnc3ccc(Br)cc23)cc1 | 4.61 µM (active) | 
Cc1[nH]c2ccccc2c1/C=C/c1ccnc2ccccc12 | 3.26 µM (active) | 
CCOC(=O)c1c(NC(=O)CSc2nc3ccc(OC)cc3[nH]2)sc2c1CC(C)(C)NC2(C)C |  | -11.3%
Cc1c(C(=O)C(=O)N2CC=C(c3ccccc3)CC2)c2ccccc2n1C | 2.5 µM (active) | 
Cc1cc2nc3c(=O)n(Cc4ccccc4)c(=O)[nH]c3nc2cc1N | 0.125 µM (active) | 
CC(C)(C)c1ccc(-c2csc(NC(=O)CN3C(=O)NC4(CCCCC4)C3=O)n2)cc1 |  | -14.8%
CNC(=S)N/N=C(\C)c1ccc(Cl)s1 |  | 3.84%
CCc1ccc(NC(=O)c2sc3nc(C)c(C(=O)Nc4ccc(C)cc4C)c(-c4ccco4)c3c2N)cc1 | 16.4 µM (active) | 
O=Cc1sc(Nc2ccccc2)nc1Cl | 16.4 µM (active) | 
COC(=O)c1cnc(Nc2cc(C)ccc2OC)c2ccccc12 |  | -11%
CN1C2CCC1/C(=C/c1cccn1C)C(=O)/C2=C\c1cccn1C | 18.4 µM (active) | 
CCOc1ccc(-c2cc(C(=O)N/N=C(\C)c3cccnc3)c3ccccc3n2)cc1 |  | -1.35% [at 36.9 µM]
COc1ccc(C2=NOC(C(=O)NCc3ccc(F)cc3)C2)cc1OC (configuration not stated) | 5.59 µM (active) | 
CN1C2CCC1/C(=C\c1ccccc1)C(=O)/C2=C\c1ccccc1 | 15.8 µM (active) | 
O=C(NC1CCCCC1)c1cccc2c1C(=O)c1ccc(N3CCC(Cc4ccccc4)CC3)cc1S2(=O)=O | 15.8 µM (active) | 
COc1ccccc1C1=NOC(COc2ccc3c(C)cc(=O)oc3c2)C1 (configuration not stated) | 1.12 µM (active) | 
N#C/C(=C\c1ccc(C(=O)O)cc1)c1nc2sc3c(c2c(=O)[nH]1)CCCC3 |  | -7.1%
Cc1ccc(O)c(Nc2c3ccccc3nc3ccccc23)c1 |  | -4.44%
N#CC(C(=O)NCc1ccccc1)c1nc2ccccc2nc1N1CCCC1 (configuration not stated) | 3.66 µM (active) | 
COc1cc(/C=C(\C#N)c2nc3ccccc3[nH]2)ccc1OCc1ccccc1F | 16.4 µM (active) | 

Structure (SMILES) | Potency | activity, negative = inhibitor
Cc1ccc(N=Cc2c(O)n(-c3nccs3)c(=O)c3ccccc23)c(C)c1 |  | -8.48%
O=C1CC(c2ccccc2F)c2cc3c(cc2N1)CCC3 (configuration not stated) | 2.5 µM (active) | 
COc1ccc(N2CC(C(=O)N/N=C/c3ccc(C)cc3)CC2=O)cc1 (configuration not stated) | 3.53 µM (active) | 
CCOC(=O)c1c(C)sc(-c2c(-c3ccccc3)[nH]c3[nH]c(=O)[nH]c(=O)c23)c1O | 23.1 µM (active) | 
Cc1ccc(N2C(=O)CS/C2=C(\C(Cl)=C(Cl)Cl)[N+](=O)[O-])cc1 |  | -2.43%
Cn1cc(C2=C(c3ccc(Cl)cc3Cl)C(=O)NC2=O)c2ccccc21 | 14.6 µM (active) and 20.6 µM (active) | 
O=[N+]([O-])c1ccccc1SNc1ccccc1 |  | -29% [at 36.9 µM]
COc1ccc(C)cc1NCc1cc(=O)oc2cc(-c3ccccc3)c(O)cc12 |  | -25.1% [at 36.9 µM]
Cc1cc(C)n(-c2nnc3n2N=C(c2c[nH]c4ccccc24)CS3)n1 | 12.5 µM (active) | 
COc1ccc(CCNC(=O)CC2(CC3=NS(=O)(=O)c4ccccc4N3)CCCC2)cc1OC |  | -12% [at 36.9 µM]
CCOc1ccc(NC(=O)Cn2c(=O)n(Cc3ccc(C(=O)NCc4ccc(C)cc4)cc3)c(=O)c3ccccc32)cc1 | 14.6 µM (active) | 
COc1ccc(NC(=O)c2ccc3c(c2)c(C)c(C)n3Cc2ccc(F)cc2)cc1 | 4.61 µM (active) | 
CC(=O)Nc1cccc(-c2ccnc3c2CC(C(=O)NCc2cccs2)O3)c1 (configuration not stated) | 5.59 µM (active) | 
CCCCN(C(=O)c1ccc([N+](=O)[O-])s1)c1c(N)n(CCCC)c(=O)[nH]c1=O |  | -5.21%
Cn1nnc2c[n+](CC(=O)c3ccc(Cl)cc3)cc(Br)c21 | 17.7 µM (active) | 
O=C(Nc1nc(NC(=O)c2ccco2)n(-c2ccccc2)n1)c1ccccc1 |  | 2.57% [at 36.9 µM]
NNC(=S)Nc1c(F)cc(F)cc1Br |  | -2.67%
CC1(C)Cc2nc3sc4c(SCC(=O)NCc5ccco5)ncnc4c3cc2CO1 | 5.59 µM (active) | 
COc1ccccc1-c1cc(NC=O)c2ncc(-c3ccc(S(C)(=O)=O)cc3)n2c1 | 5.59 µM (active) | 
CCCN1C(=O)/C(=C/C=C2\N(CC)c3ccccc3C2(C)C)SC1=S | 4.44 µM (active) | 
COc1cccc(NC(=O)c2sc3nc(C)c(C(=O)Nc4ccc(C)cc4C)c(-c4ccco4)c3c2N)c1 |  | -1.31%
O=C(N/N=C/C=C/c1ccco1)c1ccncc1 |  | -20.7%
C=CCN1C=CC(=CC=C(C#N)C#N)C=C1 | 17.7 µM (active) | 
COc1cccc(/C(O)=C/c2nc3ccc(C(=O)NCCc4cccc(C)c4)cc3[nH]c2=O)c1 | 16.4 µM (active) | 
CC1(C)Cc2ccccc2C2CC(O)C(=O)N21 (configuration not stated) | 18.4 µM (active) | 

Structure (SMILES) | Potency | activity, negative = inhibitor
CCN1C(=O)/C(=C/c2ccc(N3CCCC3)cc2)NC1=S | 20.6 µM (active) | 
CC[n+]1ccc(/C=C/c2c[nH]c3ccccc23)cc1 | 1.84 µM (active) | 
C=CCOC(=O)C1=C(C)Nc2nnnn2C1c1cccs1 (configuration not stated) |  | -25.7% [at 36.9 µM]
Cc1ccc(S(=O)(=O)N2CCN(C(=O)CSC(=S)N3CCCC3)CC2)c(C)c1 |  | 5.96%
COc1ccc(N2C(=O)CC(Sc3nc(C)c4c(n3)CCCC4)C2=O)cc1 (configuration not stated) | 15.8 µM (active) | 
COc1ccc2oc(=Nc3ccccc3)c(-c3nc4ccccc4[nH]3)cc2c1 | 20.6 µM (active) | 
COc1ccc2nc(N3C(=O)/C(=C/c4ccccc4)NC3=S)sc2c1 | 13 µM (active) | 
Cc1ccc2c(c1)C=CC(C#N)N2C(=O)c1ccccc1 (configuration not stated) | 4.98 µM (active) | 
Cc1ccc(C2=NN(C(=O)c3cccs3)C(c3ccccc3O)C2)cc1 (configuration not stated) |  | -4.39% [at 36.9 µM]
O=C1CN(C(=O)c2cc(Br)c(Br)s2)c2ccccc2N1 | 6.27 µM (active) | 
CCN1/C(=C/c2cccc[n+]2C)Sc2ccc(OC)cc21 | 20.6 µM (active) | 
CN(CC(=O)Nc1ccc(Cl)c(C(F)(F)F)c1)C(=O)c1ccc(S(=O)(=O)N2CCOCC2)cc1 | 4.44 µM (active) | 
CCOc1cc(/C=C2\CCC/C(=C\c3cc(Cl)c(O)c(OCC)c3)C2=O)cc(Cl)c1O | 12.5 µM (active) | 
O=C1OC(/C(=C\Nc2cc(Cl)ccc2O)[N+](=O)[O-])c2ccccc21 (configuration not stated) |  | -22.5% [at 36.9 µM]
O=C(/C=C/c1ccncc1)c1cc(Cl)ccc1O |  | -16.9%
COc1cccc(/C=N/n2c(C3CCCCC3)n[nH]c2=S)c1O |  | 3.52%
O=C(Nc1nc2ccc(F)cc2s1)c1ccc([N+](=O)[O-])o1 | 15.8 µM (active) | 
COc1ccccc1NS(=O)(=O)c1cc([N+](=O)[O-])ccc1N/N=C/c1c[nH]c2ccccc12 | 13 µM (active) | 
Oc1ccc(-c2nc(-c3ccc(O)c(O)c3)cs2)cc1 | 1.25 µM (active) | 
Cc1cc(/C=C2\SC(=S)N(Cc3ccco3)C2=O)c(C)n1-c1cccnc1 | 20.6 µM (active) | 
Cc1nnc(NC(=O)CSc2nc(C(C)C)nc3ccccc23)s1 | 8.86 µM (active) | 
Cc1cccc(-n2c(N)c(-c3nc4ccccc4n3C)c3nc4ccccc4nc32)c1 |  | -9.95%
CC(C)n1cnc2c(NCc3ccccc3)cc(N[C@H](C)CO)cc21 | 14 µM (active) | 
COc1ccccc1C(=O)N1CCN(c2cccc(Cl)c2)CC1 | 1.25 µM (active) | 
COc1ccc(OC)c(/C=C/c2nc3ccccc3[nH]c2=O)c1 | 5.8 µM (active) | 

Structure (SMILES) | Potency | activity, negative = inhibitor
CS(=O)(=O)Nc1ccc(C2=NN(S(C)(=O)=O)C(c3ccc4nccnc4c3)C2)cc1 (configuration not stated) |  | 5.25%
Cc1ccc2nc3c(cc(S(=O)(=O)c4ccccc4)c(=N)n3Cc3ccco3)c(=O)n2c1 |  | -23%
COCCN(CCOC)Cc1c(O)ccc2c1O/C(=C\c1ccc(C)o1)C2=O |  | -6.56%
O=C(C(=O)N1CCN(c2ccccc2Cl)CC1)c1c[nH]c2ccccc12 |  | -0.112% [at 36.9 µM]
Cc1ccc(/C=N/NC(=O)CCCOc2ccc(Cl)cc2Cl)cc1 | 4.98 µM (active) | 
O=C(Cc1n[nH]c(=O)c2ccccc12)OCC(=O)c1ccc2c(c1)OCCO2 | 2.8 µM (active) | 
COc1ccccc1Nc1cc2cc(Br)ccc2c(=O)[nH]1 | 7.04 µM (active) | 
CN1/C(=C\C=C2/SC(=S)N(CC(=O)O)C2=O)C(C)(C)c2ccccc21 |  | 31.2%
CC(C)(C)NC(=S)N/N=C\c1ccc(-c2ccc([N+](=O)[O-])cc2)o1 | 18.4 µM (active) | 
COc1ccc(/C=N\NC(=O)c2ccccc2F)cc1COc1ccc(F)cc1F | 2.23 µM (active) | 
CCOC(=O)CN1C(=O)S/C(=C/c2ccc(N3CCCCC3)o2)C1=O | 4.61 µM (active) | 
CCCCn1c(N)c(N(Cc2ccccc2OC)C(=O)c2ccc([N+](=O)[O-])s2)c(=O)[nH]c1=O |  | -16.1%
COc1cccc(Cn2c(-c3nonc3NC(C)=O)nc3ccccc32)c1 | 9.2 µM (active) | 
COc1ccc(-c2cc(NC(C)=O)c3ncc(-c4cc(OC)c(OC)c(OC)c4)n3c2)cn1 | 7.04 µM (active) | 
O=C(NCc1cccnc1)c1cccc(NS(=O)(=O)c2ccc(Br)cc2)c1 | 6.27 µM (active) | 
NC(=O)C1CCN(c2nc3ccccc3nc2NS(=O)(=O)c2ccc(Br)cc2)CC1 | 16.4 µM (active) | 
CCN1CCc2c(sc(NC(=O)c3ccc(S(=O)(=O)N(CC)c4ccccc4)cc3)c2C(N)=O)C1 | 12.5 µM (active) | 
COC(=O)c1cc(Nc2nc3ccccc3nc2NS(=O)(=O)c2ccc(C)cc2)ccc1Cl | 18.4 µM (active) | 
CCN(CC)c1ccc2cc(-c3nnc(-c4cccc(Cl)c4)o3)c(=O)oc2c1 | 0.206 µM (active) | 
COc1ccc2[nH]c3c(c2c1)CCNC3c1ccc([N+](=O)[O-])o1 (configuration not stated) | 18.4 µM (active) | 
COc1ccc(-n2cc3c(-c4cccc(Br)c4)nnc(C)c3n2)cc1 |  | -21.6%
C=CCn1c(O)c(N=NC(=O)CNC(=O)c2ccco2)c2ccccc21 | 11.2 µM (active) | 
